Assay results reported in PubChem BioAssay (NCATS).
Results filed as inconclusive are left out. Calls of active or inactive are those of the source. Unless noted, how the calls were made is not given here.

Legend:
[1] = qHTS Assay for Identifying Gametocytocidal Compounds (AID 743244; active means well fitted curve in the direction sought with a large enough effect; an effect the other way counts as inactive or inconclusive; further: potency means the concentration at half of the fitted maximal effect;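 on max response: on the % scale 0 is the no-effect control and ±100 the full control effect; actives lower the fluorescent signal which means gametocytes are killed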); conditions: P. falciparum 3D7 stage III-V gametocytes, alamarBlue, 72 h; max response: stronger effect = lower value
In short: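 Stage III-V P. falciparum 3D7 gametocytes, 20,000 per well, were exposed to compounds for 72 h at 37C, 5% CO2. AlamarBlue was then added for 24 h and viability was read as fluorescence at Ex 525/Em 598 nm.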

[2] = qHTS profiling for inhibitors of Plasmodium falciparum (3D7) proliferation (AID 743322);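 further: infected erythrocytes exposed to compound for 72 h before lysis; 100% = DMSO vehicle wells and 0% = 0.29 µM artemisinin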; conditions: P. falciparum 3D7 proliferation; at 28.7 µM (top of the series) unless noted
In short: (§1)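 Erythrocytes infected with P. falciparum (0.3% parasitemia, 2.5% hematocrit) incubated with compounds 72 h at 37 C, 5% CO2. Lysis with saponin/Triton buffer containing SYBR Green I, overnight at room temperature in the dark; DNA fluorescence (485/535 nm) normalised to 0.29 uM artemisinin and DMSO.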

[3] = qHTS profiling for inhibitors of Plasmodium falciparum (DD2) proliferation (AID 743323); conditions: lower = more inhibition; at 28.7 µM (top of the series) unless noted
In short: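 Parasite proliferation measured via DNA-dye fluorescence, as uninfected erythrocytes lack DNA. Cultures at 0.3% parasitemia and 2.5% hematocrit incubated 72 h with compound; signal scaled between vehicle and 0.29 uM artemisinin wells.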

[4] = qHTS profiling for inhibitors of Plasmodium falciparum (HB3) proliferation (AID 743324; active means well fitted curve in the direction sought with a large enough effect; an effect the other way counts as inactive or inconclusive;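 further: 100% = DMSO vehicle wells and 0% = artemisinin-treated control wells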); conditions: Plasmodium falciparum HB3 blood-stage proliferation; at 28.7 µM (top of the series) unless noted
In short: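 P. falciparum HB3 grown in erythrocytes (0.3% parasitemia, 2.5% hematocrit final) with compound for 72 h at 37 C, 5% CO2. Parasite DNA detected by SYBR Green after saponin/triton lysis overnight; normalized to 0.29 uM artemisinin and DMSO.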

[5] = qHTS profiling of the MIPE4 collection as inhibitors of Plasmodium falciparum (3D7) proliferation (AID 743344);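 further: scaled between DMSO vehicle wells and 0.29 µM artemisinin as full inhibition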; conditions: P. falciparum 3D7 in erythrocytes, SYBR Green DNA fluorescence, 72 h
In short: as §1

[6] = qHTS profiling of the MIPE4 collection as inhibitors of Plasmodium falciparum (DD2) proliferation (AID 743345); conditions: P. falciparum Dd2 in erythrocytes, SYBR Green DNA, 72 h
In short: as §1

[7] = qHTS profiling of the MIPE4 collection as inhibitors of Plasmodium falciparum (DD2) proliferation (Rep 2) (AID 743346); conditions: P. falciparum Dd2 in erythrocytes, SYBR Green DNA, 72 h
In short: as §1

[8] = qHTS profiling of the MIPE4 collection as inhibitors of Plasmodium falciparum (HB3) proliferation (AID 743347);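 further: plate controls were DMSO vehicle wells for no effect and artemisinin wells for full effect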; conditions: P. falciparum HB3 in erythrocytes, SYBR Green DNA, 72 h
In short: as §1

[9] = High-throughput drug toxicity screening in the BPDCN cell line Gen2.2 (AID 1224824); conditions: Gen2.2 BPDCN cells; at 45.8 µM (top of the series) unless noted;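 further: cells exposed to compounds for 48 h before reading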
In short: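 Gen2.2 cells, 500 per well in phenol red-free RPMI with 10% FBS, exposed to compounds 48 h at 37 C, 5% CO2; viability by CellTiter-Glo luminescence. Percent activity scaled to DMSO (100%) and 9.2 uM bortezomib final (0%).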

[10] = High-throughput drug toxicity screening in the BPDCN cell line Cal-1 (AID 1224825); conditions: Cal-1 BPDCN cell viability, qHTS; at 45.8 µM (top of the series) unless noted
In short: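 Exponentially growing Cal-1 cells, 500 per well in phenol red-free RPMI with 10% FBS, were exposed to compounds for 48 h at 37 °C, 5% CO2. Viability was read by CellTiter-Glo luminescence and normalised to DMSO (100%) and 9.2 uM bortezomib (0%).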

[11] = qHTS assay for measurement of the activity of small molecule inhibitors on Zika virus induced Caspase-3 activity in human iPSC derived neural progenitor cells (hNPCs) (AID 1224857; active means well fitted curve in the direction sought with a large enough effect; an effect the other way counts as inactive or inconclusive; further: % of control where 0% means no effect; nearly all actives have a fitted effect of over 65% in size)
In short: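 Human iPSC-derived neural progenitor cells pretreated 1 hr with compounds, then infected with Zika virus (2 FFU/cell) for 6 hours at 37 C. Caspase-3/7 measured by Caspase-Glo luminescence; % inhibition calculated from induction scaled to uninfected (0%) and infected (100%) wells.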

[12] = qHTS assay for measurement of the activity of small molecule inhibitors on Zika virus induced Caspase-3 activity in human astrocytoma cells (AID 1224859; active means well fitted curve in the direction sought with a large enough effect; an effect the other way counts as inactive or inconclusive;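 further: plate controls were ZIKV-infected untreated cells for no effect and uninfected cells for full effect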)
In short: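 SNB-19 astrocytoma cells, 250/well, pretreated 1 h with compounds, then Zika virus at 2 FFU/cell for 6 h at 37 C; Caspase-Glo 3/7 luminescence after 30 min; percent inhibition normalised to uninfected and infected controls.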

[13] = at 28.5 µM (top of the series) unless noted

COc1cc2c(cc1OC)CC(=O)N(CCCN(C)C[C@H]1Cc3cc(OC)c(OC)cc31)CC2
max response [1]: -6.61% (inactive)
remaining parasite growth % (stronger effect = lower value) [2]: 105%
activity, percent of control [3]: 102%
remaining proliferation (% of control), lower = more inhibition [4]: 77.1%
parasite growth, % of DMSO control [5, 13]: 92%
parasite growth remaining, % of DMSO control (lower = more inhibition) [6, 13]: 98.4%
parasite growth, % of control (lower = inhibition) [7, 13]: 55.5%
growth, % of control [8, 13]: 79.8%
cell viability, % of control (lower = more cytotoxic) [9]: 163%
viability (% of control) [10]: 106%
Potency [11]: inactive
Potency [12]: inactive

COc1ccc2cc1Oc1ccc(cc1)C[C@H]1c3cc(c(OC)cc3CCN1C)Oc1c(OC)c(OC)cc3c1[C@H](C2)N(C)CC3
cell viability, % of control (lower = more cytotoxic) [9]: 146%
viability (% of control) [10]: 94.6%
Potency [11]: inactive
Potency [12]: inactive

COc1cccc(OC)c1-c1cc(C(=O)NC2(C(=O)O)C3CC4CC(C3)CC2C4)nn1-c1ccnc2cc(Cl)ccc12 (stereo not drawn)
max response [1]: 42.4% (inactive)
remaining parasite growth % (stronger effect = lower value) [2]: 23.7%
activity, percent of control [3]: 56.1%
remaining proliferation (% of control), lower = more inhibition [4]: 47.3%
parasite growth, % of DMSO control [5, 13]: 31.4%
parasite growth, % of control (lower = inhibition) [7, 13]: 29.8%
growth, % of control [8, 13]: 7.09%
cell viability, % of control (lower = more cytotoxic) [9]: 119%
viability (% of control) [10]: 128%
Potency [11]: inactive
Potency [12]: inactive

CCCCCCCCCCCCCC(=O)N[C@H](CO)[C@H](O)c1ccc([N+](=O)[O-])cc1
max response [1]: -2.76% (inactive)
remaining parasite growth % (stronger effect = lower value) [2]: 90.4%
activity, percent of control [3]: 82.3%
remaining proliferation (% of control), lower = more inhibition [4]: 73.2%
parasite growth, % of DMSO control [5, 13]: 55.9%
parasite growth, % of control (lower = inhibition) [7, 13]: 33%
growth, % of control [8, 13]: 24.3%
cell viability, % of control (lower = more cytotoxic) [9]: 1.84%
viability (% of control) [10]: 5.68%
Potency [11]: inactive
Potency [12]: inactive

COc1cc2nccc(Oc3ccc(NC(=O)Nc4cc(C)on4)c(Cl)c3)c2cc1OC
max response [1]: 19.1% (inactive)
remaining parasite growth % (stronger effect = lower value) [2]: 62.8%
activity, percent of control [3]: 62%
remaining proliferation (% of control), lower = more inhibition [4]: 11.5%
parasite growth, % of DMSO control [5, 13]: 7.24%
parasite growth remaining, % of DMSO control (lower = more inhibition) [6, 13]: 22.7%
parasite growth, % of control (lower = inhibition) [7, 13]: 27.3%
growth, % of control [8, 13]: 3.73%
cell viability, % of control (lower = more cytotoxic) [9]: 52.1%
viability (% of control) [10]: 13%
Potency [11]: inactive
Potency [12]: inactive

CC(C)C[C@H](NC(=O)c1cc2ccccc2s1)C(=O)N1CCN(C(=O)[C@H](CO)NS(=O)(=O)c2ccc(Cl)cc2Cl)CC1
max response [1]: 4.85% (inactive)
remaining parasite growth % (stronger effect = lower value) [2]: 17.9%
activity, percent of control [3]: 27.2%
remaining proliferation (% of control), lower = more inhibition [4]: 5.88%
parasite growth, % of DMSO control [5, 13]: 11.1%
parasite growth remaining, % of DMSO control (lower = more inhibition) [6, 13]: 47.5%
parasite growth, % of control (lower = inhibition) [7, 13]: 20.2%
growth, % of control [8, 13]: 10.7%
cell viability, % of control (lower = more cytotoxic) [9]: 29.4%
viability (% of control) [10]: 67%
Potency [11]: inactive
Potency [12]: inactive

Clc1ccc(COC(Cn2ccnc2)c2ccc(Cl)cc2Cl)c(Cl)c1 (stereo not drawn)
Potency [1]: 4.48 µM (active)
remaining parasite growth % (stronger effect = lower value) [2]: -0.257%
activity, percent of control [3]: -0.374%
remaining proliferation (% of control), lower = more inhibition [4]: -0.548%
parasite growth, % of DMSO control ([5]; at 9.64 µM (top of the series)): 4.92%
parasite growth, % of DMSO control ([5]; at 28.5 µM (top of the series)): 5.47%
parasite growth remaining, % of DMSO control (lower = more inhibition) ([6]; at 9.64 µM (top of the series)): 11.2%
parasite growth remaining, % of DMSO control (lower = more inhibition) ([6]; at 28.5 µM (top of the series)): 6.56%
parasite growth, % of control (lower = inhibition) ([7]; at 9.64 µM (top of the series)): 19.2%
parasite growth, % of control (lower = inhibition) ([7]; at 28.5 µM (top of the series)): 12.3%
growth, % of control ([8]; at 9.64 µM (top of the series)): 8.03%
growth, % of control ([8]; at 28.5 µM (top of the series)): 5.5%
cell viability, % of control (lower = more cytotoxic) [9]: 90.5%
viability (% of control) [10]: 72.7%
Potency [11]: inactive
Potency [12]: inactive

COc1ccc(-c2nc3ccc(C4=NNC(=O)CC4C)cc3[nH]2)cc1 (stereo not drawn)
max response [1]: 13.2% (inactive)
cell viability, % of control (lower = more cytotoxic) [9]: 263%
viability (% of control) [10]: 107%
Potency [11]: inactive
Potency [12]: inactive

CC(C)n1c(C=C[C@H](O)C[C@H](O)CC(=O)O)c(-c2ccc(F)cc2)c2ccccc21
max response [1]: -4.13% (inactive)
cell viability, % of control (lower = more cytotoxic) [9]: 9.81%
viability (% of control) [10]: 66.9%
Potency [11]: inactive
Potency [12]: inactive
